# Screening data deposited in PubChem BioAssay by several laboratories.
# This is a sample that favours compounds with a hit; in the whole collection about 0.82% have one here.
# TcdB inh = TcdB glycohydrolase inhibition; P18177; TcdB glycohydrolase enzymatic assay, plate reader; inhibition, % at 9.99 µM; actives 0.24% (n = 350,000); AID 652162; in the data active means inhibition above about 10%
# PrPC surface inh = inhibitors of human cell surface prion protein PrPC; actives 0.43% (n = 370,000); P04156; TR-FRET read-out; AID 720596; inhibition, % at 13.8 µM; in the data active means inhibition above about 24%
# VHR inh abs = DUSP3 (human) phosphatase inhibition | P51452 | recombinant VHR phosphatase, pNPP absorbance | inhibition, % at 13.3 µM | actives 0.52% (n = 290,000); in the data active means inhibition above about 50%
# Target sequence (P51452 whole entry, looked up): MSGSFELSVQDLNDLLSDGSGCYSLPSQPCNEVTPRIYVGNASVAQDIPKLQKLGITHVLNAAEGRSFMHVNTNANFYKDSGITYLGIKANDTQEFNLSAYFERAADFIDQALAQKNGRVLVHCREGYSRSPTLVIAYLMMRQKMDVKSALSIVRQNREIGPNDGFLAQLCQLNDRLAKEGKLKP
# A number is an active result; n = inactive; x = not tested or not shown.
SMILES,TcdB inh,PrPC surface inh,VHR inh abs
O=C(NNC(=O)c1ccc2ccccc2c1)c1cccc(F)c1,n,n,x
C[C@H](CO)N1C[C@H](C)[C@H](CN(C)Cc2ccc3c(c2)OCO3)Oc2ccc(NC(=O)CCC(F)(F)F)cc2CC1=O,n,x,x
Cc1noc(C)c1NC(=O)Nc1ccc2c(c1)C(=O)N([C@H](C)CO)C[C@@H](C)[C@H](CN(C)C(=O)Nc1cccc3ccccc13)O2,n,x,x
Cc1cc(C)c(Nc2n[nH]c(=S)s2)cc1C,n,n,x
COc1cccc2sc3ccc(C#Cc4ccc(N)cc4)cc3c(=O)c12,n,n,n
Cn1c2ccccc2c(=O)c2cc(NCCCN3CCOCC3)ccc21,n,n,x
CCn1cc(/C=c2/sc3n(c2=O)C2c4ccccc4OC(C)(N=3)C2C(=O)OC)c(C)n1 (configuration not stated),n,n,53
CN(C)S(=O)(=O)c1ccc(N2CCCC2)c(C(=O)Nc2nc(-c3ccc(F)c(F)c3)cs2)c1,x,n,n
Cc1ccc(NC(=O)c2ccc([N+](=O)[O-])o2)c(C)c1,n,n,n
CC(=O)c1cc(CN2CCC(n3nccc3NC(=O)c3ccccc3C)CC2)cs1,n,n,58.8
CCc1ccc(S(=O)(=O)Nc2c(NC3CCCCC3)c3ccccc3oc2=O)cc1,x,x,57
CN(C)CCCNC(=O)C[C@H]1CC[C@@H]2[C@@H](COc3ccc(NC(=O)c4ccc5c(c4)OCO5)cc3C(=O)N2C)O1,10.7,x,x
Cc1ccc(CN2CCCN(Cc3ccc(F)cc3Cl)S2(=O)=O)cc1,n,n,53
COc1ccc(OC)c(/C=N/NC(=O)CSc2cc(C)nc3c(OC)cccc23)c1,n,n,53
COCCn1c(SCCN2CCOCC2)nc2c1c(=O)[nH]c(=O)n2C,n,n,58
CC1CCCCN1C(=O)c1ccc(C(=O)N2CCCCC2C)cc1 (configuration not stated),x,n,n
CC(C)c1cn(CC[C@@H]2CC[C@H](NS(=O)(=O)Cc3ccccc3)[C@@H](CO)O2)nn1,n,x,x
Cc1ccc(S(=O)(=O)Nc2cccc3c2O[C@H](CN(C)C(=O)NC(C)C)[C@@H](C)CN([C@H](C)CO)C3=O)cc1,n,x,x
C/C=C(\C)C(=O)N[C@@H](c1ccccc1)[C@@H](O)C(=O)O[C@H]1C[C@@]2(O)[C@@H](OC(=O)c3ccccc3)C3[C@](C)(C(=O)[C@H](OC(C)=O)C(=C1C)C2(C)C)[C@H](O)C[C@H]1OC[C@@]31OC(C)=O (some centres not stated),x,n,n
Oc1ccc(/C=N/N2CCN(c3ccccn3)CC2)cc1,13,n,n
Cc1cc(C)nc(NC(N)=NCCc2ccccc2)n1,10.3,n,x
COc1cc(/C=C/C(=O)NCCN2CCOCC2)cc(OC)c1OC,x,n,n
COc1ccccc1OCCCC(=O)NC(C)c1ccccc1 (configuration not stated),n,n,n
O=[N+]([O-])c1ccc(NC(=S)N2CCCC2)cc1,n,n,50.7
CC(=O)Nc1ccc(S(=O)(=O)NCC2CCC(C(=O)NC3CCCCCC3)CC2)cc1 (configuration not stated),n,n,n
SMILES,TcdB inh,PrPC surface inh,VHR inh abs
COCC(=O)Nc1ccc2c(c1)[C@H]1C[C@H](CC(=O)NCc3ccccc3)O[C@H](CO)[C@H]1O2,n,x,x
O=C(Nc1ccc(F)cc1)Nc1ccc2c(c1)[C@@H]1C[C@@H](CC(=O)N3CCOCC3)O[C@@H](CO)[C@@H]1O2,n,x,x
COc1ccc(CN(C)C[C@H]2Oc3ccc(NC(=O)Nc4ccc5c(c4)OCO5)cc3C(=O)N([C@@H](C)CO)C[C@@H]2C)cc1,n,x,x
CCc1cc(/C(Cc2ccccn2)=N\O)c(O)cc1O,15.5,n,n
CCC(=O)N1CC2(C1)CN(C(=O)CN1CCOCC1)[C@H](CO)c1c2c2ccc(OC)cc2n1C,n,x,x
CCCc1c(-c2cccc(F)c2)ncn1Cc1ccccc1OC,n,n,x
COc1ccc(/C(C)=N/OCC(=O)Nc2nc3ccccc3s2)cc1OC,n,n,n
COc1cccc(S(=O)(=O)N[C@@H]2CC[C@H](CC(=O)NCc3ccccc3)O[C@H]2CO)c1,n,x,x
O=C(CCC1CCCN(C(=O)c2cc(C3CC3)[nH]n2)C1)N1CCN(c2ccccn2)CC1 (configuration not stated),n,n,52
O=S1(=O)N=C(Nc2ccc(N3CCOCC3)cc2)c2ccccc21,x,n,n
O=C(NCc1ccc(F)cc1)C1CCCN1C(=O)Nc1ccccc1 (configuration not stated),n,n,59
COc1ccc2c3c([nH]c2c1)[C@@H](CO)N(Cc1ccccc1)CC31CCN(C(=O)c2cccnc2)CC1,n,x,x
OCCSc1nc(-c2ccccc2)nc2ccc(F)cc12,n,n,n
COc1cccc(C(=O)Nc2ccc3c(c2)C(=O)N(C)[C@H]2CC[C@H](CC(=O)NCC(F)(F)F)O[C@@H]2CO3)c1,n,x,x
O=C1CC(C(=O)Nc2ccc(F)cc2)S/C(=N\N=C\c2ccco2)N1 (configuration not stated),x,n,n
O=C(NCCN1CCCCC1)Nc1cccc(F)c1,n,n,57.0
O=C(N=C1SC2CS(=O)(=O)CC2N1c1ccc(Cl)cc1)C1CCCO1 (configuration not stated),n,n,n
C[C@@H]1CN([C@H](C)CO)C(=O)c2c(c3ccccc3n2C)-c2ccccc2CO[C@@H]1CN(C)C(=O)Nc1ccc(-c2ccccc2)cc1,n,x,x
CCc1cc(/C(Cc2cscn2)=N\O)c(O)cc1O,x,n,n
COc1cccc(C2=NOC(C(=O)Nc3cc(C)nn3-c3ccccc3)C2)c1OC (configuration not stated),n,n,n
CC(=O)N/C(=C\c1ccccc1)C(=O)OCC(=O)c1ccccc1,n,n,x
CCOC(=O)C1=c2s/c(=C\c3cccnc3)c(=O)n2C(N)=C(C(=O)OC)C1c1cccnc1 (configuration not stated),x,n,52.3
CNC(=O)C[C@@H]1CC[C@H]2[C@H](COc3ccc(NC(=O)c4ccc(F)cc4)cc3C(=O)N2C)O1,n,x,x
O=C(NCC[C@H]1CC[C@@H](NC(=O)c2cnccn2)[C@@H](CO)O1)c1ccc2c(c1)OCO2,n,x,x
COc1ccc2c3c([nH]c2c1)[C@@H](CO)N(C(=O)c1ccccc1)CC31CN(C(=O)Nc2cccc(F)c2)C1,n,x,x
SMILES,TcdB inh,PrPC surface inh,VHR inh abs
O=C(C[C@H]1CC[C@H](NC(=O)c2ccncc2)[C@@H](CO)O1)NCC1CC1,n,x,x
CCC(=O)N1CC2(C1)[C@H](c1ccc(-c3cccc(F)c3)cc1)[C@H](CO)N2CC1CC1,n,x,x
Cc1ccc(-c2csc(NC(=O)/C=C/c3ccco3)c2C(=O)O)cc1,15,n,n
CC(=O)Nc1cnc(-c2ccccc2O)cn1,12,n,x
Cc1csc(N=Nc2ccc(N(C)C)cc2)[n+]1[O-],13,n,x
C=C1C(=O)[C@@]23[C@H](O)C[C@@H]4C(C)(C)CC[C@H](O)[C@@]4(C)[C@@H]2CC[C@@H]1[C@H]3O,n,71,n
CC(C)Cc1nnc(NC(=O)CCC(=O)NCc2ccccc2Cl)s1,13,n,n
Fc1cccc(Cl)c1Cn1ncc2ccccc21,n,n,53
O=C(NCC[C@@H]1CC[C@H](NS(=O)(=O)c2ccc(F)cc2)[C@@H](CO)O1)c1ccc2c(c1)OCO2,n,x,x
COc1ccc(CN(C)C[C@@H]2Oc3c(NS(=O)(=O)c4ccc(C)cc4)cccc3C(=O)N([C@H](C)CO)C[C@@H]2C)cc1,n,x,x
COc1ccc(C(=O)CSc2cc(C)[nH]c(=O)n2)cc1,n,n,50.2
Cc1ccc(CSC2=NCCN2S(=O)(=O)c2ccccc2)cc1,n,n,n
COc1cc(OC)c(N(C)S(=O)(=O)c2cccc(C(=O)Nc3nccs3)c2)cc1Cl,n,n,x
CCS(=O)(=O)Nc1ccc2c(c1)C(=O)N(C)[C@@H]1CC[C@H](CC(=O)NC3CCCCC3)O[C@H]1CO2,n,x,x
CCCNC(=O)N1CC2(C1)CN(C(=O)COC)[C@H](CO)c1[nH]c3cc(OC)ccc3c12,n,x,x
